Source: PubChem BioAssay AID2018 (Sanford-Burnham Center for Chemical Genomics, 2009)
The whole screen tested about 1,200 compounds, of which about 600 (50%) were called active. The set was probably picked from earlier hits. This is one part of the list. Entries with a potency or affinity are not part of this list. A number with no mark means an inactive call. Rule as the data show it: active = inhibition above about 42%; inactive = the rest.

Target: SUMO-conjugating enzyme UBC9 (Homo sapiens) (UniProt P63279)
Test: SUMOylation inhibitor hit validation, confirmation, SUMOylation inhibitor project, biochemical, AlphaScreen (AID 2018)
Conditions: AlphaScreen in vitro SUMOylation assay; at 35 µM; active compounds read high

SUMO-conjugating enzyme UBC9 (Homo sapiens), sequence (P63279 whole entry, looked up): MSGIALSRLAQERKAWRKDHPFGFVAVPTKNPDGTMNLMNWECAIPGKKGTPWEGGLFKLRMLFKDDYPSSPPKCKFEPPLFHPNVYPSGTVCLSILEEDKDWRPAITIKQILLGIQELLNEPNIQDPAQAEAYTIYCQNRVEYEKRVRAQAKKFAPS

How did the inhibition turn out when `CC1=NN(c2ccccc2)C(=O)/C1=C\c1ccc(Br)s1` was run?
The inhibition was 75% (active).

How did the inhibition turn out when `CCOc1cc2c(C#N)c(N3CCNCC3)nc(N)c2c(N)n1` was run?
The inhibition was 18.3%.

For `CCC(=O)OCCNc1cc(Sc2nc3ccccc3s2)c2nonc2c1[N+](=O)[O-]`, which inhibition is on record?
The inhibition was 46.1% (active).

With `Cc1cc2c(NC(=O)Nc3ccc(F)cc3)cccc2nn1` as the compound, how does the inhibition read?
Its inhibition is 10.5%.

`O=[N+]([O-])c1cc2c(cc1/C=N/n1c(-c3ccccn3)n[nH]c1=S)OCO2` was tested. Which inhibition did it give?
Its inhibition is 82.5% (active).

`CCC(C(=O)O)n1nnc(-c2ccc(OCc3ccccc3)c(OC)c2)n1` (stereo unspecified) was tested. Which inhibition did it give?
The inhibition was 2%.

`CC1=NN(c2ccccc2)C(=O)/C1=C/c1cccs1` was tested. Which inhibition did it give?
The inhibition was 40.6%.

`CC(C)(C)C(=O)NC(Nc1cccc2cccnc12)C(Cl)(Cl)Cl` (stereo unspecified) was tested. Which inhibition did it give?
The inhibition was 7.9%.

With `Oc1ccc(NCc2ccccc2OCc2ccccc2F)cc1` as the compound, how does the inhibition read?
The inhibition was 88.9% (active).

With `O=C(O)c1ccc(N2N=C(c3ccccc3)CC2c2ccccc2)cc1` (stereo unspecified) as the compound, how does the inhibition read?
The inhibition was -14.9%.

With `Cc1cc(/C=N/n2c(COc3ccccc3C)nc3ccccc3c2=O)c(O)c([N+](=O)[O-])c1` as the compound, how does the inhibition read?
The inhibition was 102% (active).

With `Cc1ccc(C)c(NC(=S)Nc2cccc3cnccc23)c1` as the compound, how does the inhibition read?
Its inhibition is 16.2%.

For `Cc1ccc(N2CCN(Cc3ccccc3)CC2=O)c(C)c1`, which inhibition is on record?
The inhibition was 18.7%.

With `CC1(OC(=O)c2cccs2)C(=O)C=C2C=C3CCCN3C=C2C1=O` (stereo unspecified) as the compound, how does the inhibition read?
Its inhibition is 83.7% (active).

With `Cc1ccc(NC(=S)Nc2cccc3cnccc23)cc1C` as the compound, how does the inhibition read?
Its inhibition is 31.1%.

For `O=C1CC(c2ccco2)CC(O)=C1C=Nc1cc(Cl)ccc1Cl` (stereo unspecified), which inhibition is on record?
The inhibition was 17.2%.

How did the inhibition turn out when `O=C(Cn1nnc2ccccc21)NCc1ccccc1` was run?
The inhibition was 4.8%.

How did the inhibition turn out when `O=C(NC(=S)Nc1cccc2c(O)cccc12)c1ccccc1[N+](=O)[O-]` was run?
The inhibition was 16.6%.

For `N#Cc1c(N(CCO)CCO)nc(N)c2c(N)nc3c(c12)CC(=O)N3Cc1cccs1`, which inhibition is on record?
The inhibition was 52.9% (active).

How did the inhibition turn out when `NNC(=O)c1oc2nc(-c3ccco3)cc(-c3ccco3)c2c1N` was run?
Its inhibition is 56.6% (active).

With `N#CC(c1nc2ccccc2nc1N1CCCC1)S(=O)(=O)c1cccs1` (stereo unspecified) as the compound, how does the inhibition read?
The inhibition was 37.3%.

For `Cc1ccc(S(=O)(=O)C(C#N)c2nc3ccccc3nc2N2CCCC2)cc1C` (stereo unspecified), which inhibition is on record?
Its inhibition is 45.8% (active).

With `C=CCN(CC=C)c1nc2ccccc2nc1C(C#N)C(=O)OC(C)C` (stereo unspecified) as the compound, how does the inhibition read?
The inhibition was -10.3%.

With `O=C(c1cccn2c(=O)c3cc(Cl)ccc3nc12)N1CCOCC1` as the compound, how does the inhibition read?
Its inhibition is 5.9%.

Which inhibition does the source give for `N#Cc1cc2ccc(N3CCOCC3)cc2cc1C#N` here?
The inhibition was -11.7%.

Which inhibition does the source give for `O=C(Nc1ccccc1F)Nc1cc(S(=O)(=O)N2CCOCC2)ccc1N1CCCC1` here?
Its inhibition is 13.5%.

With `Cc1ccc(NC2=CC(=O)CC(c3ccco3)C2)c(N)c1` (stereo unspecified) as the compound, how does the inhibition read?
Its inhibition is 20.2%.

For `COc1cccc(-c2[nH]nc3c2C(c2ccsc2)C(C#N)=C(N)O3)c1` (stereo unspecified), which inhibition is on record?
The inhibition was 24.1%.

With `CN(C)C=Nc1ccc2nc3c(cc2c1)[nH]c1ccccc13` as the compound, how does the inhibition read?
Its inhibition is 20.5%.

With `CCOc1cc(CNc2ccccc2SC)ccc1O` as the compound, how does the inhibition read?
Its inhibition is 65.8% (active).

`CC(C)(C)c1cc[n+](C2=C([O-])c3ccccc3C(=O)/C2=N\S(=O)(=O)c2cccs2)cc1` was tested. Which inhibition did it give?
The inhibition was 90.8% (active).
